High-throughput results from PubChem.
Only some compounds are listed: those with a hit (about 2.3% of all), similar ones and a draw of the others.
CHO-K1 Ca ag: counter-screen for M1 agonists: effect in parental CHO-K1 cells. Fluo-8 calcium fluorescence; scaled to maximal ATP response, vehicle zero. activation, % at 3 µM. 0.48% of 360,000 active; in the data active = activation above about 15%;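 note: untransfected CHO-K1 host cells lacking M1 receptor as counterscreen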
M1 PAM: potentiates human M1 receptor response to acetylcholine | activation, % at 3 µM | AID 588819 | 0.088% of 360,000 active | CHO-K1 hM1, Fluo-8 calcium fluorescence, ACh EC20; 0% = ACh EC20, 100% = maximal ACh | P11229; in the data active = activation above about 19%, passing the limit was not always enough
Target sequence (P11229 whole entry, looked up): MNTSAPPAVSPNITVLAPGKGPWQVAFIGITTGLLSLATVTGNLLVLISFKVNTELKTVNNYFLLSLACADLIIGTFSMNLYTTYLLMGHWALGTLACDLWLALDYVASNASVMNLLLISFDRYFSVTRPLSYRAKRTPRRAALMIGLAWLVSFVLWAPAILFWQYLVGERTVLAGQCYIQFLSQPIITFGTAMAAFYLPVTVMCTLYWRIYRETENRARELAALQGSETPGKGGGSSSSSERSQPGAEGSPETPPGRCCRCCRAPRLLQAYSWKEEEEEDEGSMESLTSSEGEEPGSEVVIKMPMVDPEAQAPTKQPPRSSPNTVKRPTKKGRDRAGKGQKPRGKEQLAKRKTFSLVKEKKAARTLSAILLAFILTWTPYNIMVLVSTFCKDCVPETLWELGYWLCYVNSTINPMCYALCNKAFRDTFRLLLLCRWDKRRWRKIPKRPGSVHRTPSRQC
CHO-K1 Ca antag: counter-screen for M1 antagonists: effect in parental CHO-K1 cells. ATP-induced calcium, Fluo-8 fluorescence. inhibition, % at 3 µM. 0.6% of 360,000 active;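 active = inhibition above a per-plate cutoff, the plate's mean sample inhibition plus 3 SD, cut at about 24% in these data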;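 note: 0% = DMSO plus EC80 ATP and 100% = DMSO alone without ATP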
M1 ag: human M1 muscarinic receptor agonism | P11229 | CHO-K1 hM1, Fluo-8 calcium fluorescence, agonist mode; 0% DMSO, 100% acetylcholine EC100 | activation, % at 3 µM | 0.33% of 360,000 active;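 active = activation above the run's mean compound activation plus 3 SD, cut at about 16% in these data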;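 note: peak over basal fluorescence ratio within a 140 s kinetic read after compound addition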
CHO-K1 Ca PAM: nonselective activator or artifact in parental CHO-K1 calcium assay | ATP EC20, Fluo-8 calcium fluorescence; 0% at ATP EC20, 100% at ATP max | activation, % at 3 µM | 0.02% of 360,000 active | AID 602247;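 active = activation above the run cutoff, the mean activation of all test compounds plus 3 SD, cut at about 40% in these data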;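 note: peak over basal fluorescence ratio in a 140 s read after ATP addition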
M1 antag: antagonists of human M1 muscarinic receptor; CHO-K1 hM1, Fluo-8 calcium fluorescence, ACh EC80 antagonist; 1.3% of 360,000 active; AID 588852; inhibition, % at 3 µM;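 active = percent inhibition above its own plate's cutoff, namely the mean of that plate's compound wells plus 3 SD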;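 note: peak over basal fluorescence ratio during 140 s after agonist addition; 0% = ACh EC80 plus DMSO and 100% = DMSO alone without agonist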
* = called active by the depositor; . = not tested or not shown.

SMILES	CHO-K1 Ca ag	M1 PAM	CHO-K1 Ca antag	M1 ag	CHO-K1 Ca PAM	M1 antag
O=C(Nc1ccccn1)C1CCN(C(=O)c2ccc(Cl)cc2)CC1	0.9	4.4	-12.6	1.2	8.5	-16.3
Cc1cc(C)c(NC(=O)CN2C(=O)NC3(CCCCC3)C2=O)c(C)c1	1.5	7.7	-18.8	-3.2	26.6	-9.3
OC[C@@H]1CN(Cc2ccc(Cl)cc2)C[C@H](n2cnc3c(NC4CCC4)ncnc32)O1	1.9	1.6	-9.0	-2.5	9.6	-4.8
CC(C)Oc1cccc(C(=O)C2CCCN(Cc3cccn3-c3ccccn3)C2)c1 (centres undefined)	6.0	-23.2	-3.0	-4.4	7.1	40.7*
NCCNCCNCCN	-0.2	-1.8	10.7	-0.4	13.8	-27.1
COc1ccc(S(=O)(=O)Nc2ccc(Cc3ccncc3)cc2)cc1C	12.4	-22.7	-3.7	-0.1	1.2	38.9*
O=C1NC[C@@H](CCCCN2C[C@H](Cc3ccccc3)N(CC3CCCCC3)C(=O)C2=O)N(CC2CCCCC2)C1=O	35.3*	.	-18.3	.	9.3	.
Cc1ccc(C2(C)NC(=O)N(CC(=O)Nc3cccnc3Cl)C2=O)cc1 (centres undefined)	2.2	9.1	-10.8	1.6	16.9	0.0
NC(=O)c1ccc(NC(=O)COC(=O)CCN=C2NS(=O)(=O)c3ccccc32)cc1	0.1	-0.1	-9.1	-2.5	9.4	2.7
CCCS(=O)(=O)NC(=O)C1(C)CCN(C(=O)c2ccc3ccccc3c2)C1 (centres undefined)	0.1	5.1	1.8	-1.9	-3.4	-12.0
CCOC(=O)N1CCC(NC(=O)c2cc(C(=O)NCc3ccc(F)cc3)ccc2CO)CC1	-1.0	3.4	5.7	-2.0	-0.7	-0.1
Cc1cccc(Nc2nc(N)nc(CN3CCN(Cc4ccc5c(c4)OCO5)CC3)n2)c1	0.4	-15.5	6.0	-5.0	-1.0	21.4*
C#CCOCCOCCOCCNc1nc(N2CCN(C(=O)CCCCCCCCCCNC(=O)[C@H](CCCCN)n3cc(CCCC(=O)O)nn3)CC2)nc(N2CCN(C(=O)CCCCCCCCCCNC(=O)[C@@H]([C@H](C)O)n3cc(C)nn3)CC2)n1	1.3	13.5	-17.4	5.8	7.9	-16.6
CC(=O)c1cccc(S(=O)(=O)N2CCC(C(=O)OC3CCOC3=O)CC2)c1 (centres undefined)	0.4	-11.2	13.9	-1.9	-11.4	26.9*
CC(CC(=O)N1CCN(S(=O)(=O)c2ccc([N+](=O)[O-])cc2)CC1)c1ccccc1 (centres undefined)	3.0	12.8	-16.0	-5.5	0.4	-14.0
Cc1noc(C(=O)Nc2ccc(F)c(Cl)c2)c1Cl	3.1	-29.9	-20.1	-7.5	0.9	82.8*
CN1CCN(c2ccc([N+](=O)[O-])cc2C(=O)c2ccc(Br)cc2)CC1	0.7	-23.9	-8.1	-6.6	18.9	20.8*
CC1=CC2=NC(=O)/C(=C/c3coc4ccc(Cl)cc4c3=O)C(=N)N2O1	56.1*	-10.2	27.3*	29.4*	-11.4	30.7
CN(C)CCOCCOc1ccccc1-c1ccccc1	0.9	-12.3	-13.7	-7.6	27.5	18.0
CCCCNC(=O)N1CCc2[nH]c3ccccc3c2C1	1.7	8.3	4.7	19.5*	-11.1	-12.6
COc1ccccc1Nc1nc(N)nc(CN2CCC(Cc3ccccc3)CC2)n1	0.6	-14.8	1.9	-4.8	-2.0	15.7
O=C(NCC1CCCO1)Nc1cc(Cl)cc(Cl)c1 (centres undefined)	1.3	6.5	24.8*	0.8	-6.6	6.2
CCN1CCN(c2ncc(C(=O)Nc3c(F)cc(F)cc3Br)c3ccccc23)CC1	2.2	-17.7	-8.2	-3.8	19.6	28.5
CSc1cccc(NC(=S)N(CCCN2CCCC2)Cc2cccs2)c1	2.9	-24.0	-17.8	-7.0	25.8	36.4*
CC(CCCN1CCCC1)Nc1ccnc2cc(Cl)ccc12 (centres undefined)	2.1	-30.9	-3.0	-9.3	-1.3	57.6*
SMILES	CHO-K1 Ca ag	M1 PAM	CHO-K1 Ca antag	M1 ag	CHO-K1 Ca PAM	M1 antag
CN1CCC(OC(=O)COc2ccc(Br)cc2)CC1	-0.4	-32.3	11.5	-12.8	-5.3	30.6*
Cc1ccc(NC(=O)CN2C(=O)S/C(=C\c3cc(C)n(C)c3C)C2=O)cc1	4.5	-24.1	-1.8	-4.3	-8.1	40.6*
CC(=O)n1cc([C@H]2C=C(C(N)=O)O[C@@H](OCc3ccc(CO)cc3)C2)c2ccccc21	19.8*	-10.1	-8.6	22.8*	7.1	20.8
Cc1cc2nccc(-c3cccnc3)n2n1	0.0	12.3	1.1	0.1	-7.1	-7.6
O=c1c2ccccc2ncn1-c1ccc([N+](=O)[O-])cc1[N+](=O)[O-]	18.7*	-8.3	2.0	6.4	-20.3	1.5
CC(=O)c1c(C)[nH]c(C(=O)OCC(=O)Nc2ccc(Cl)cc2[N+](=O)[O-])c1C	13.3	-12.5	37.2*	-1.1	-8.3	33.5*
CCN=C1SC(C(=O)Nc2cccc(Cl)c2)CC(=O)N1CC (centres undefined)	7.4	-9.4	4.9	0.2	7.4	37.7*
Cc1ccc(OCC(=O)Nc2ccc(N3CCCC3)cc2)cc1C	0.0	-21.7	-7.5	-8.5	5.5	21.0
CCn1c(C)c(C(C)=O)c(N2CCCC2)nc1=S	0.4	-17.5	-6.0	-4.4	18.9	39.8*
O=C(CSc1nnc(NC(=O)c2cccc(F)c2)s1)NC1CCCC1	0.6	1.2	-15.9	8.5	13.1	0.2
CN(c1ccccc1)S(=O)(=O)c1cccc(C(=O)OCC(=O)NCc2ccccc2)c1	8.1	-4.9	0.1	-2.0	-9.1	-1.4
CC(=O)c1cccc(NC(=O)C(C)OC(=O)c2ccc3ncsc3c2)c1 (centres undefined)	1.1	4.3	-11.4	-0.8	4.9	4.3
COc1ccc(N2CCN(S(=O)(=O)c3cccc4nsnc34)CC2)cc1	0.7	8.2	-10.4	-1.1	0.3	-5.7
Cc1c(Cl)cccc1NC(=O)C1COc2ccccc2O1 (centres undefined)	0.2	8.1	-12.7	-9.3	17.2	-17.3
COc1ccc(NC(=O)Nc2cccc(C(F)(F)F)c2)cn1	9.4	-3.0	26.3*	-0.8	-4.3	12.9
CCC(=O)c1cn(CC(=O)Nc2ccccc2)c2ccccc12	0.3	4.3	25.5*	-0.6	-5.4	6.5
COc1ccc(NC(=O)CN2CCN(c3ccccc3)CC2)cc1	-0.1	8.3	4.7	-5.5	3.0	2.3
COc1ccc(C(CNC(=O)c2ccc(Cl)c(NC(=O)c3cccs3)c2)N2CCCC2)cc1 (centres undefined)	2.4	-27.0	-11.8	-6.3	13.9	46.4*
CCc1ccc(CCC(=O)Nc2sc3c(c2C#N)CCCC3)o1	0.4	-3.0	-6.0	-6.4	15.1	1.5
